# Experimental data published in PubChem BioAssay (EPA / NIEHS).
# Calls of active or inactive are those of the source. How the source made its calls: active means hit-call score of the fitted dose curve at least 0.9, where 1 is the maximum; inactive means score below 0.9.
# Test: Tanguay_ZF_120hpf_MORT: Oregon State University Tanguay Lab 120 Hour Post-fertilization zebrafish Assay for Mortality (AID 2284399)
# Protocol: Tanguay_ZF_120hpf is a whole embryo, multiplexed endpoint assay using zebrafish larvae exposed for 120 hours post fertilization on a 96-well plate.Tanguay_ZF_120hpf_MORT is one of one assay component(s) measured or calculated from the Tanguay_ZF_120hpf assay. It is designed to make measurements of zebrafish development as detected with brightfield microscopy of developing zebrafish embryos.Data from the assay component Tanguay_ZF_120hpf_MORT was analyzed into 1 assay endpoints. This assay endpoint, Tanguay_ZF_120hpf_MORT, was analyzed in the positive analysis fitting direction relative to DMSO as the negative control and baseline of activity. Using a type of viability reporter, gain-of-signal activity can be used to understand changes in developmentals as they relate to the whole embryo. To generalize the intended target to other relatable targets, this assay endpoint is annotated to the zebrafish development intended target family, where the subfamily is embryonic mortality.
# Zebrafish husbandry: Tropical 5D wild-type adult zebrafish were housed in at an approximate density of 1000 per 100 gallon tank at the Sinnhuber Aquatic Research Laboratory, Oregon State University, Corvallis, OR. Each tank was kept at standard laboratory conditions of 28C on a 14-h light/10-h dark photoperiod in fish water consisting of reverse osmosis water supplemented with a commercially available salt (Instant Ocean). Spawning funnels were placed into the tanks the night prior, and embryos were collected and staged. To increase bioavailability, the chorion was enzymatically removed using pronase (63.6mg/ml, >/= 3.5U/mg, Sigma-Aldrich: P5147) at 4 hours post fertilization (hpf) using a custom automated dechorionator.Chemical exposures: Six hpf dechorionated embryos were placed 1 embryo per well in a 96-well plate prefilled with 90 ul of EM using automated embryo placement systems (AEPS). Ten microliters of each row of dilution plate 2 was added to 2 exposure plates. The final DMSO concentration used was 0.64% (vol/vol). Thirty-two embryos were also exposed to 5uM trimethyltin chloride (positive control). Plates were sealed to prevent evaporation and foil covered to reduce light exposure and kept in a 28C incubator. Embryos were statically exposed until 120 hpf. At 24 hpf, embryos were assessed for photomotor response using a custom photomotor response analysis tool (PRAT) and for developmental toxicity endpoints (MO24: mortality at 24 hpf, DP: developmental progression, SM: spontaneous movement, and NC: notochord distortion). At 120 hpf, locomotor activity was measured using Viewpoint Zebralab and assessed for 13 endpoints. Zebrafish acquisition and analysis program (ZAAP), a custom program designed to inventory, acquire, and manage zebrafish data, was used to collect developmental endpoints as either present or absent (i.e., binary responses were recorded). If mortality occurred for an embryo (at either 24 or 120 hpf), the non-mortality endpoints were not measured.
SMILES,outcome,AC50
FC(F)(F)C(F)(C(F)(F)F)C(F)(F)C(F)(F)CC1CO1 (centres undefined),inactive,
OCC(F)(F)OC(F)(F)C(F)(F)OC(F)(F)C(F)(F)OC(F)(F)F,inactive,
O=C(O)C(F)(F)C(F)(F)C(=O)O,inactive,
OCC(F)(F)OC(F)(F)C(F)(F)OC(F)(F)C(F)(F)OC(F)(F)CO,,57.6 µM (active)
CC(O)C(F)(F)C(F)(F)F (centres undefined),inactive,
O=C(O)C(F)(F)OC(F)(F)C(F)(F)OC(F)(F)C(=O)O,inactive,
OCC(F)(F)OC(F)(F)C(F)(F)OC(F)(F)CO,inactive,
NC(=O)C(F)(F)C(F)(F)F,inactive,
O=C(O)C(F)(F)OC(F)(F)C(F)(F)OC(F)(F)F,inactive,
C=CC(=O)OCC(F)(F)C(F)F,,64 µM (active)
O=S(=O)(F)C(F)(F)C(F)(F)C(F)(F)C(F)(F)C(F)(F)C(F)(F)C(F)(F)C(F)(F)F,inactive,
O=C(O)C(F)(OC(F)(F)C(F)(F)C(F)(F)F)C(F)(F)F (centres undefined),inactive,
COC(=O)C(F)(F)C(F)(F)OC(F)(C(F)(F)F)C(F)(F)OC(F)=C(F)F (centres undefined),,22.2 µM (active)
O=C(O)C=CC(F)(C(F)(F)F)C(F)(F)F,inactive,
